HCMV inh – qHTS Assay for inhibitors of the human cytomegalovirus (HCMV); HFF cells, HCMV-luciferase reporter, 72 h; hits give low values; activity change, negative = inhibition, % at 57.5 µM; actives 4.5% (n = 410,000); AID 1259415, 2018; in the data active means activity change below about -60%; inconclusive means no clear call, values can overlap the other calls; inactive means above about -39%
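Steps: HFFs plated, 16 h 37C; compounds added; HCMV-luciferase added to MOI 1 PFU/cell; 72 h 37C; OneGlo reagent, 5 min room temperature; luminescence read, normalized to controls.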
Vaccinia mCherry – qHTS for Stage-Specific Inhibitors of Vaccinia Orthopoxvirus: mCherry Reporter Primary qHTS. Vaccinia virus mCherry reporter infection, fluorescence. AID 720579, 2013. Potency, µM (titrated, usually from 36.5 µM), for the others: top-dose activity change, negative = inhibition, hits mostly inhibitors. actives 0.63% (n = 310,000); calls by dose curve; tested in A549 cells; further: potency means the concentration at half of the fitted maximal effect; nearly all actives have a fitted effect of over 35% in size
Vaccinia Venus – qHTS for Stage-Specific Inhibitors of Vaccinia Orthopoxvirus: Venus Reporter Primary qHTS. Potency, µM (series often up to 36.5 µM), for inactives: at the top dose activity change, negative = inhibition, most hits filed as inhibitors. actives 0.46% (n = 330,000). AID 720580, 2013. Vaccinia virus Venus reporter expression, fluorescence; calls by dose curve; tested in A549 cells; further: potency means the concentration at half of the fitted maximal effect; nearly all actives have a fitted effect of over 30% in size
LASV entry inh – qHTS for Inhibitors of binding or entry into cells for Lassa Virus; Lassa virus pseudotype entry inhibition, cell reporter; Potency, µM (titrated, usually from 37.9 µM), without a hit: at the top dose activity change, negative = inhibition, usual class: inhibitors; actives 1.2% (n = 300,000); AID 540256, 2011; calls by dose curve; tested in HEK293 cells; further: potency means the concentration at half of the fitted maximal effect; nearly all actives have a fitted effect of over 50% in size
MARV entry inh – qHTS for inhibitors of binding or entry into cells for Marburg Virus. Marburg virus pseudotyped entry inhibition, cell reporter. actives 1.8% (n = 300,000). AID 540276, 2011. Potency, µM (top dose mostly 37.8 µM), without a hit: at the highest dose activity change, negative = inhibition, usual class: inhibitors; calls by dose curve; tested in HEK293 cells; further: potency means the concentration at half of the fitted maximal effect
HCV inh – qHTS Assay for Inhibitors of Hepatitis C Virus (HCV) | Huh7.5.1 HCVcc-Cre infection, luciferase reporter, 44 h | Potency, µM (doses to about 41.8 µM), for inactives: at the highest dose activity change, negative = inhibition, hits mostly inhibitors | actives 3.4% (n = 340,000); active means well fitted inhibition curve with a large enough effect; inconclusive means small, poorly fitted or top-dose-only effect, or another doubt; inactive means no such curve, though single readings can be large or run the other way; further: potency means the concentration at half of the fitted maximal effect
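Infectious HCVcc-Cre (~0.5 moi) was added to cells just after compound, with cells seeded 4 h earlier at 1,000 per well. Luciferase activity after 44 h culture reported infection; substrate was incubated 15 min at room temperature before reading.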
* marks the source's active call; other numbers are inactive results; i = inactive; ? = inconclusive; . = not tested or not shown; [ ] = another dose, or the depositor's remark. The list is not random: actives were taken first. Their share in the collection is about 7.8%. On the % scale 0 is the no-effect control and ±100 the full control effect.

SMILES	HCMV inh	Vaccinia mCherry	Vaccinia Venus	LASV entry inh	MARV entry inh	HCV inh
CCOC(=O)N1CCN(C(=O)CSc2nnc(-c3cccc(Cl)c3)o2)CC1	12	5.6µM*	?	.	.	0%
Cc1nc(SCc2ccc(C(=O)O)cc2)nc2c1CCCC2	-61*	i	-19%	-28%[46.1 µM]	?	20%
COC(=O)c1cc2c(n1S(=O)(=O)c1ccc(C)cc1)C(=O)C(=O)c1[nH]cc(C(=O)OCc3ccccc3)c1-2	.	2.2µM*	2.5µM*	2.8µM*	?	?
CC(=O)c1c(C)oc2c1C(=O)c1ccccc1C2=O	-72*	-15%	-2%	-11%	-2%	8.9µM*
COc1cc(/C=N/NC(=O)C(Cc2c[nH]c3ccccc23)NC(=O)OCc2ccccc2)cc([N+](=O)[O-])c1O (stereo not drawn)	-3	0%	-16%	6.3µM*	-1%	-5%
CC(C)COc1cccc(C(=O)Nc2ccc(CN3CCOCC3)cc2)c1	-26	-12%	?	?	?	3.2µM*
Cc1c(Cl)cccc1-c1ccc(CNCCSc2nnnn2-c2ccccc2)o1	10	-9%	-4%	5%[46.1 µM]	-2%[46.1 µM]	.
O=S(=O)(c1ccc(Cl)cc1)c1snnc1-c1ccccc1	-104*	?	?	?	16µM*	13µM*
CN(CCOc1ccccc1)CC(=O)Nc1cccc(Br)c1	37	-1%	-5%	3%	22%[46.1 µM]	?
CN1CCN(C2Cc3ccc(F)cc3Sc3cc(F)c(Cl)cc32)CC1 (stereo not drawn)	-95*	?	?	?	?	?
CCCN1CCN(CCCNC(=O)c2cnn(-c3ccc(F)cc3)c2-n2cccc2)CC1	-10	-4%	-6%	-3%[46.1 µM]	.	.
CN1CCN(C2Cc3cc(F)ccc3Sc3ccc(Cl)cc32)CC1 (stereo not drawn)	-9	.	.	.	.	-13%
CC1=C(C(=O)Nc2cccnc2)C(c2ccc(Cl)cc2)n2nc(SCc3ccccc3)nc2N1 (stereo not drawn)	4	-5%	1%	25%[46.1 µM]	7%[46.1 µM]	.
COc1ccc(OC)c(-c2csc(NC(=O)CSc3ccccc3)n2)c1	?	?	-27%	16µM*	?	?
CC(C)(CNC(=O)c1cnn(-c2ncc3c(n2)-c2ccccc2CCC3)c1C1CC1)N1CCOCC1	.	-17%	-7%	.	.	.
CCOc1ccccc1CNC(=O)C1CCN(C(=O)N2CCOc3ccc(Cl)cc32)CC1	-16	-14%	-16%	?	.	.
O=S(=O)(NCc1nc2cccnc2n1Cc1ccccc1Cl)c1ccc2c(c1)CCCC2	-12	-7%	-14%	-2%[46.1 µM]	.	.
CS(=O)(=O)c1ncc(Cl)c(C(=O)Nc2ccc3ccccc3c2)n1	-98*	10µM*	?	?	8.9µM*	11µM*
CCn1c(=N)n(CCOc2ccc(Br)cc2)c2ccccc21	-101*	i[7.34 µM]	-15%[7.34 µM]	-31%[46.1 µM]	.	.
COc1ccc(-c2cn(-c3ccccc3)c(=S)[nH]2)cc1OC	-22	.	.	.	.	10µM*
CCOC(=O)CC1=C(C(=O)OCC)[C@H](c2ccc(OC)c(OC)c2)C(C#N)=C(N)O1	.	.	.	.	1%	.
Cc1ccc(N2CC(NC(=O)/C=C\c3ccc4c(c3)OCO4)CC2=O)cc1C (stereo not drawn)	113	-2%[7.34 µM]	-3%[7.34 µM]	-21%[46.1 µM]	.	.
O=C1c2ccccc2C(=O)c2c1oc(C(F)(F)F)c2C(=O)c1ccccc1	-98*	4.5µM*	3.2µM*	?	?	22µM*
CN1CCN(C2Cc3ccccc3Sc3ccc(Cl)cc32)CC1 (stereo not drawn)	-11	?	-29%	10µM*	16µM*	?
O=S(=O)(Nc1ccc(-c2ccc3nncn3n2)cc1)c1cc(F)ccc1F	-17	?	-11%	6%	-5%[46.1 µM]	5%
SMILES	HCMV inh	Vaccinia mCherry	Vaccinia Venus	LASV entry inh	MARV entry inh	HCV inh
COc1ccccc1N1CCN(C(c2ccc(Cl)cc2)c2nnnn2C(C)(C)C)CC1 (stereo not drawn)	-66*	.	8%	?	?	?
CCOc1ccc(-c2n[nH]c3c2C(c2cccs2)N(c2ccc(Br)cc2)C3=O)cc1 (stereo not drawn)	-99*	-20%	-29%	?	?	.
Cc1ccc(S(=O)(=O)N2C[C@H]3n4c(=O)ccc(=O)n4C[C@H](OC(=O)Nc4cccs4)[C@@]3(O)C2)cc1	5	?	-24%	.	.	.
O=C(CCCN1C(=O)/C(=C\c2ccccc2)SC1=S)N1CCOCC1	-99*	?	?	-14%	?	?
COc1ccc(-c2ccc3c(c2)S(=O)(=O)c2cccc(C(=O)NCCOc4ccccc4Cl)c2C3=O)cc1OC	-98*	?	7.9µM*	.	.	?
Cc1ccc(C(=O)CSc2nnnn2C(C)C)c(C)c1	?	?	-19%	7.1µM*	5.6µM*	6%
CC(OC(=O)/C=C/c1ccc2ccccc2n1)C(=O)N(C)c1ccccc1 (stereo not drawn)	-35	.	.	.	.	?
COc1ccc(-c2noc(Cn3c(=O)c4ccccc4n(CC(=O)Nc4cccc(C(F)(F)F)c4)c3=O)n2)cc1	-11	-10%	-20%	-32%[46.1 µM]	.	.
Cc1nn(-c2ccccc2)c(Cl)c1C1C(C#N)=C(N)Oc2c1c(C)nn2-c1ccccc1 (stereo not drawn)	.	.	-20%	7%	-12%[46.1 µM]	0%
COc1ccccc1CNC(=O)COC(=O)/C=C/c1cccs1	-26	i	-6%	1%	-38%	4%
CN(CC(=O)Nc1ccc([N+](=O)[O-])cc1Br)Cc1c(F)cccc1Cl	-22	-11%[7.34 µM]	-2%[7.34 µM]	.	.	14µM*
Cc1ccc(-n2nc3c(=O)n(CCCC(=O)NCc4ccc(Cl)cc4)nc(C)c3c2C)cc1	-23	.	.	.	.	26%
CCC1C/C(=C\c2cccnc2)C(=O)/C(=C/c2cccnc2)C1 (stereo not drawn)	-98*	?	?	4.5µM*	5.8µM*	?
Cc1cc(NC(=O)Cc2ccccc2)c2ccccc2n1	-86*	.	.	.	.	?
Cn1ncc2c(Nc3ccc(Cl)c(Cl)c3)ncnc21	-38	.	.	.	.	?
